Measured values: PubChem BioAssay (Tox21)
Results filed as inconclusive are left out. Calls of active or inactive are those of the source. Unless noted, calls come from the whole dose curve; as a rule, active = well fitted curve in the direction sought with a large enough effect in the repeat runs; inconclusive = weak or mixed curves; inactive = flat fitted curve, though single readings scatter.

How the values were obtained:
[1] = qHTS assay to test for compound auto fluorescence at 535 nm (green) in HEK293 cells (AID 720680); details: green autofluorescence 485/535 nm; series mostly up to 91.3 µM
[2] = qHTS assay to test for compound auto fluorescence at 460 nm (blue) in HEK293 cell free culture (AID 720681); details: cell-free medium, autofluorescence 405/460 nm (blue); series mostly up to 91.3 µM
Method in brief: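 Test compounds were pinned into cell-free culture medium (DMEM with 10% FBS) and fluorescence was read directly at Ex/Em 405/460 nm. Signals were expressed as fluorescence equivalents of triamterene, with DMSO vehicle as control.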

[3] = qHTS assay to test for compound auto fluorescence at 535 nm (green) in HEK293 cell free culture (AID 720682); details: cell-free medium, green autofluorescence 485/535 nm; series mostly up to 91.3 µM
Method in brief: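 Measurement is a direct plate read of green fluorescence (485 nm in, 535 nm out) after compound addition to serum-supplemented DMEM lacking cells, with fluorescein used to express intensities.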

[4] = qHTS assay to test for compound auto fluorescence at 590 nm (red) in HEK293 cell free culture (AID 720683); details: cell-free medium autofluorescence, Ex540/Em590 red; series mostly up to 91.3 µM
Method in brief: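 Tox21 10K library compounds were pinned into cell-free DMEM with 10% FBS and fluorescence was read at excitation 540 nm. Activity is expressed as Rose Bengal sodium equivalency.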

[5] = qHTS assay to test for compound auto fluorescence at 590 nm (red) in HepG2 cell free culture (AID 720684); details: cell-free medium autofluorescence, red 540/590 nm; series mostly up to 91.3 µM
Method in brief: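 Measured in medium alone (MEM containing 10% FBS) following pintool addition of compound; emission at 590 nm with 540 nm excitation, referenced to Rose Bengal sodium.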

[6] = qHTS assay to test for compound auto fluorescence at 460 nm (blue) in HepG2 cell free culture (AID 720685); details: Cell-free culture medium, blue autofluorescence 405/460 nm; series mostly up to 91.3 µM
Method in brief: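 Compound (23 nL) or DMSO pinned into cell-free MEM with 10% FBS; blue fluorescence read at 405/460 nm excitation/emission, expressed as auto-fluorescence equivalency to triamterene.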

[7] = qHTS assay to test for compound auto fluorescence at 460 nm (blue) in HepG2 cells (AID 720687); details: autofluorescence 405/460 nm, 1 h; series mostly up to 91.3 µM
Method in brief: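 Cells (2,000/well in MEM with 10% FBS) attached overnight at 37 C, then were exposed to compound or DMSO for 1 hr at 37 C, 5% CO2. Fluorescence read at Ex/Em 405/460 nm, expressed as triamterene-equivalent signal.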

[8] = target: Glucocorticoid receptor (Homo sapiens) (UniProt P04150); assay: qHTS assay to identify small molecule agonists of the glucocorticoid receptor (GR) signaling pathway (AID 720691; active = well fitted activation curve with a large enough effect in the signal ratio in the repeat runs, not every such curve was filed as active; the % refers to the signal ratio); details: GR-bla HeLa, beta-lactamase reporter ratio, 18 h; series mostly up to 62.4 µM
Method in brief: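 Agonist mode in a HeLa line carrying a GRE-controlled beta-lactamase reporter. Compounds act for 18 h at 37 C before a 2 h room-temperature FRET substrate step and fluorescence reading.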

[9] = target: Glucocorticoid receptor (Homo sapiens) (UniProt P04150); assay: qHTS assay to identify small molecule antagonists of the glucocorticoid receptor (GR) signaling pathway (AID 720692; active = well fitted inhibition curve with a large enough effect in the signal ratio in the repeat runs, not every such curve was filed as active; the % refers to the signal ratio); details: GR-bla HeLa, beta-lactamase FRET ratio, dexamethasone-stimulated, 18 h; series mostly up to 58.5 µM
Method in brief: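 Cells plated, rested 4 h at 37 C/5% CO2; compounds in DMSO pin-transferred; dexamethasone added to 5 nM final; 18 h at 37 C; B/G FRET substrate added, 2 h room temperature; fluorescence measured.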

Measured: Potency

Chain of Glucocorticoid receptor (Homo sapiens) (P04150 whole entry, looked up): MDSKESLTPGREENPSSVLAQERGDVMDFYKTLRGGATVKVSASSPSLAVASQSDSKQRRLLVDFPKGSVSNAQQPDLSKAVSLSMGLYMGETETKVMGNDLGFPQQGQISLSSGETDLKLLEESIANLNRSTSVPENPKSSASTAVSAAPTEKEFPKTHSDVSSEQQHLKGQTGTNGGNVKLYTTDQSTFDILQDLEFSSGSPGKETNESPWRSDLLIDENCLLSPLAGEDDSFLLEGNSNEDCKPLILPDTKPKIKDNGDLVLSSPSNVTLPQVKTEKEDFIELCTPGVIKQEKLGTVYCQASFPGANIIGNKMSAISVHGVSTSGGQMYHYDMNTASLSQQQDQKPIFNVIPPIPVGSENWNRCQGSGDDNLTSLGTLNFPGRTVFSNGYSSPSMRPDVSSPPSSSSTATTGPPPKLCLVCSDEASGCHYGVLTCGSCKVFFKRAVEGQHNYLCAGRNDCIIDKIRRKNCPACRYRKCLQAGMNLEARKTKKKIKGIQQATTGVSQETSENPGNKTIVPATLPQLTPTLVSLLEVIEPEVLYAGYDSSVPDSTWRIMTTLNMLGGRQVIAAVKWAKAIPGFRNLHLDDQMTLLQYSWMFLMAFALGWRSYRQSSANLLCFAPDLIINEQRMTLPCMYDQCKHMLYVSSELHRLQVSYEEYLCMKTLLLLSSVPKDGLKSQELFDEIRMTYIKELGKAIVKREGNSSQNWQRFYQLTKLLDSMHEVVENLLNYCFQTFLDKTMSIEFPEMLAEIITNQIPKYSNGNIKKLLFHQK

CCN(N=O)C(N)=O
not listed: [9]
inactive: all other assays above

CNC(=O)N(C)c1nnc(C(C)(C)C)s1
not listed: [8] | [9]
inactive: all other assays above

CC(C)(OOC(C)(C)c1ccccc1)c1ccccc1
inactive: all assays above
